These results are taken from PubChem BioAssay AID687014 (The Scripps Research Institute Molecular Screening Center, 2013).

The whole screen tested about 370,000 compounds, of which about 6,800 (1.8%) were called active. What follows is part of a selection rich in actives, with near analogues and random picks from the rest. Unmarked numbers belong to inactive results.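 How the source made its calls: active means activation above a cutoff set at the mean of all screened compounds plus 3 SD (cut at about 10% in these data); inactive means the rest.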

The test deals with Nuclear hormone receptor DAF-12 (Heterodera glycines), GAL4 fusion. The test can be described thus: H. glycines DAF-12 receptor agonists, primary screen, cell-based, luminescence, HEK293, GAL4 fusion, UAS-luciferase (AID 687014).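 Further: 0% = DMSO wells and 100% = sodium butyrate wells.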 To be noted: HEK293 GAL4-hgDAF12 UAS-luciferase reporter, agonist luminescence; at 6.8 µM; stronger effect = higher value; normalized to butyrate control.
With `O=C(NC1CCCCN(Cc2ccc(Cl)cc2)C1=O)c1ccc(Br)cc1` (centres undefined), the activation is -3.05%. Take `O=C(OC12CCCN(C1)/C(=C/c1cccnc1)C2)C1CCCC1` (centres undefined): the activation is -3.6%. For `CCCCCCCCNS(=O)(=O)/C=C/c1cc(C)ccc1CNC(=O)OC(C)(C)C` the value was 0.08%.

In the case of `COC(=O)CSc1nnc(-c2cccnc2)o1`, the activation is 1.06%.

With `CCC(C(=O)Nc1c(C)cccc1C)n1c(-c2cc(C)cs2)nc2ccccc21` (centres undefined), the activation is 2.55%. For `O=C(Nc1ccn(Cc2ccccc2F)n1)c1ccc(COc2ccc(Cl)cc2Cl)o1` the value was -5.91%. For `Cn1c(SCC(=O)c2cccs2)nnc1-c1ccco1` the value was 1.52%; for `COc1ccc2nc3n(c(=O)c2c1)-c1ccc(Cl)cc1C(=O)NC3Cc1ccccc1` (centres undefined), -2.62%. In the case of `COc1ccc2nc(N3CCN(C(=O)c4ccc([N+](=O)[O-])o4)CC3)sc2c1` it was -2.68%; in that of `CCOC(=O)c1c(C)[nH]c(C2=NNC(=NC(C)COC)SC2)c1C` (centres undefined), 12.9% (active).

Take `Cc1ccc2nc(-c3cccnc3)c(NC3CCCC3)n2c1`: the activation was -2.27%. With `C=CCN(C(=O)[C@@H](CCCC)[C@@H](O)c1ccc(Cl)cc1)c1ccccc1`, the activation is 1.69%.

`O=C(NCCCN1CCOCC1)c1ccccc1NS(=O)(=O)c1ccc(F)cc1`: the activation was -1.36%. In the case of `Cc1nn(C(=O)c2ccoc2C)c(N)c1-c1ccccc1` it was 12.5% (active).

Regarding `N#Cc1ccccc1NC(=O)c1cccc(COc2ccc(Cl)cc2Cl)c1`, the activation was 12.7% (active). For `CC[C@@H](CCC(=O)N(c1ccccc1)c1ccccc1)C1CC1` the value was 0.58%. As to `Cc1ccc(C(=O)C(=S)N2CCOCC2)cc1`, the activation is 3.06%.

Take `O=C(c1ccccc1)c1ccc(-c2ccccc2C(=O)NC2CCCCN(Cc3ccc(Cl)cc3)C2=O)cc1` (centres undefined): the activation was 3.48%. For `CN(CCO)c1cccc2c1S(=O)(=O)N(Cc1cn(Cc3ccc(C(F)(F)F)cc3)nn1)Cc1ccccc1O2` the value was 4.36%; for `Nc1ccc(-c2nnc(-c3ccccc3)o2)cc1`, 10.4% (active); for `Cn1c(SCC(=O)NC2CCCCC2)nnc1-c1cc2ccccc2o1`, 4.2%. For `COc1ccc(CCNC(=O)NS(=O)(=O)c2ccc(C)cc2)cc1OC` the value was -1.2%; for `C=CCN1C(=O)[C@@H](CC(=O)N2CCN(C(=O)c3ccco3)CC2)[C@]2(C(=O)OC)CCCCC=C12`, 0.44%. As for `CN(Cc1nc2ccc(F)cc2[nH]1)Cc1nc(CC2CC2)no1`, the activation is -0.98%. As for `COc1ccc([C@H]2OC(=O)C[C@H]2C(=O)N2CCN(c3ccccc3F)CC2)cc1OC`, the activation was 0.07%. For the compound `Cc1cccc(Nc2nc(-c3ccccc3)cs2)n1`, the activation is 18.8% (active). For the compound `CCCCOCCCNC(=O)C[C@H]1C[C@@]2(C(=O)OC)C(=C[C@H](C(C)(C)C)O[C@@H]2C)N(CCc2ccc(OC)c(OC)c2)C1=O`, the activation was -0.02%. For `O=C(c1ccncc1)N1CC[C@H]2[C@H](CCCN2Cc2ccc(F)cc2)C1` the value was 5.55%; for `CCN1CCC(=NNC(=O)c2ccc(C)c([N+](=O)[O-])c2)CC1`, -0.03%; for `CCC(=O)Nc1ccc2nn(-c3ccc(F)cc3)nc2c1`, 12.1% (active).

As for `O=C(Nc1cc(F)cc(F)c1)OC1CCC12CCC(c1ccccc1)CC2` (centres undefined), the activation is 2.34%. `O=C(NCCC1=CCCCC1)c1ccc(-n2cncn2)cc1`: the activation was 11.6% (active). As for `O=C(Nc1ccccc1Cl)c1ccc2nsnc2c1`, the activation is 12.6% (active).

Regarding `O=C(NCCc1c[nH]c2ccccc12)c1cc2ccccc2oc1=O`, the activation was 14.6% (active). In the case of `CC1CCN(Cc2nc(-c3ccc(Cl)cc3)no2)CC1` it was 0.37%; in that of `Cc1cc(O)c(NC(=O)c2ccc(C)c([N+](=O)[O-])c2)cc1C`, 14.1% (active); in that of `CC(C)C(=O)Nc1c(C(=O)c2ccc(F)cc2)oc2ccccc12`, -0.79%.

For the compound `Cc1ccc(S(=O)(=O)N(C)c2ccc(OCC(=O)OCC(=O)N(CC#N)c3ccccc3)cc2)cc1`, the activation is -0.04%. As to `COc1ccc(C=C(C#N)C#N)c(CSc2ccccn2)c1`, the activation is -4.02%. As to `CCCCn1nnnc1C(c1cc2ccccc2o1)N(C)Cc1ccc(Cl)c(Cl)c1` (centres undefined), the activation is 4.88%. In the case of `CCOC(=O)N1CCN(C(=O)C[C@@H]2C(=O)N(CCc3ccc(Cl)cc3)C3=CCCC[C@]32C(=O)OCC)CC1` it was -0.14%; in that of `N#CC1(Nc2ccc3c4c(cccc24)CC3)CCCCC1`, -2.54%; in that of `CC1CC(C)CN(CCC(=O)Nc2ccc3c(c2)CCC3)C1` (centres undefined), -2.86%. For `O=C(COc1cccc(F)c1)Oc1ccc(C(=O)c2ccccc2)cc1` the value was 3.93%. For `COc1ccc(C(=O)CSc2nnc(-c3cnccn3)n2-c2ccc(C)cc2)cc1` the value was -1.45%; for `CC(=O)Nc1nc2ncccn2c1-c1ccc(C(F)(F)F)cc1`, 0.34%; for `CC(C)(C)c1csc(NC2=NS(=O)(=O)c3ccccc32)n1`, 19.4% (active).

For the compound `O=C(NCCC1=CCCCC1)c1ccc(Cl)c([N+](=O)[O-])c1`, the activation was 4.8%. `CCOc1ccc(N(CC(=O)Nc2c(C)n(C)n(-c3ccccc3)c2=O)S(=O)(=O)c2ccc(Cl)s2)cc1`: the activation was 8.38%. For `O=C(NCCCc1ccccc1)[C@H](Cc1ccccc1)NC1(C(=O)NCCc2c[nH]c3ccccc23)CCC1` the value was -3.84%; for `Cc1nn2c3cc(N4CCOCC4)ccc3nc2c2ccccc12`, 11.4% (active); for `Cc1ccc(C2=CCN(C)C(=O)N2c2ccc(Cl)cc2)cc1`, 7.34%. As for `CC(C)[C@H]1COCCS(=O)(=O)N1Cc1ccccc1-c1cccc2c1sc1ccccc12`, the activation was 2.06%. For `CCCCN1CCN(C(=O)c2ccc3c(c2)NC(=O)C(C)(C)O3)CC1` the value was 1.81%. In the case of `O=C(NCC1COc2ccccc2O1)c1ccc(NC(=O)c2cc(F)ccc2F)cc1` (centres undefined) it was -2.39%. In the case of `O=C(COc1cccc(Cl)c1)NCc1ccccc1`, the activation was 10.5% (active). On to `COC(=O)[C@H](CC(C)C)NS(=O)(=O)c1c(F)cccc1F`, for which the activation is -0.44%. For `O=C(c1ccc(C(F)(F)F)cc1)C1CCCN(C(=O)c2csnn2)C1` (centres undefined) the value was -0.18%; for `CNC(=O)C1CCN(S(=O)(=O)c2c(C)noc2/C=C/c2cccc(C)c2)CC1`, 1.09%; for `Cc1ccc(C(=O)C2CCN(CC(=O)NCCC(C)C)CC2)cc1`, -0.75%.

Take `COC(=O)c1cc2c(N)c(C(=O)c3ccc(Cl)cc3)sc2nc1C(OC)OC`: the activation is -0.74%. For `CC(NCc1ccco1)C(=O)N1CCCCC1` (centres undefined) the value was 1.35%; for `Cc1cc(C)cc(NC(=O)NC2CCCCCCC2)c1`, 5.46%; for `O=C(NCCc1csc(-c2ccccc2)n1)c1ccccc1F`, -3.44%. In the case of `Nc1ccn([C@@H]2O[C@H](C(=O)N[C@H]3CCCCNC3=O)[C@@H](O)[C@H]2O)c(=O)n1` it was 0.25%; in that of `CCOC(=O)c1c(Cc2ccc(Cl)cc2)c[nH]c1C`, 12.8% (active).

For the compound `CC(Sc1nc2cc(Cl)ccc2s1)C(=O)Nc1ccc2c(c1)OCO2` (centres undefined), the activation was 7.08%.

As for `COCc1[nH]nc2c1C(c1ccccc1)N(c1ccccc1)C2=O` (centres undefined), the activation was 0.79%. As to `COC(=O)[C@]12C[C@H](CC(=O)NCc3cccc(C(F)(F)F)c3)C(=O)N(Cc3ccc4c(c3)OCO4)C1=C[C@H](COCc1ccccc1)O[C@@H]2C`, the activation is 1.05%. For `O=C(CCc1c[nH]c2ccccc12)NCCOc1ccccc1` the value was 3.15%; for `Cc1nonc1C(=O)N/N=C/c1ccc(O)cc1`, 10.9% (active). In the case of `CC(CNC(=O)c1ccc(Br)o1)NC(=O)c1ccc(Br)o1` (centres undefined) it was -3.41%; in that of `COc1ccc(N(CC(=O)NCc2ccc(F)cc2)C(=O)CCC(=O)Nc2nccs2)cc1`, 1.39%; in that of `CSCC[C@H](NC(=O)OC(C)(C)C)C(=O)N/N=C/c1cc2ccc(C)cc2nc1Cl`, -1.8%. Regarding `CCOC(=O)C1CCN(C(=O)C(C)(C)NC(=O)Nc2ccccc2Cl)CC1`, the activation was 0.66%. `CCN(CC(=O)Nc1ccc(C)c(S(=O)(=O)N(C)C)c1)Cc1ccccc1`: the activation was 2.76%. `O=C(CN1CCSCC1)N/N=C/c1ccc(Cl)cc1`: the activation is -0.9%. With `Cc1ccn(CC(=O)N2N=C(C(F)F)CC2(O)C(F)F)n1` (centres undefined), the activation was 1.75%. In the case of `Cc1ccccc1N1CCN(CCCN2C(=O)C3CCCCN3C2=O)CC1` (centres undefined) it was 2.03%; in that of `COc1ccccc1N(CC(=O)N/N=C(\C)c1ccccc1O)S(=O)(=O)c1ccc(C)cc1`, -1.9%; in that of `Cc1cccc(/C(N)=N/OC(=O)c2ccccc2Cl)c1`, 22.6% (active). In the case of `Nc1nc2c(ncn2[C@@H]2O[C@H](C(=O)N[C@H](Cc3ccccc3)C(=O)NCC3CCCCC3)[C@@H](O)[C@H]2O)c(=O)[nH]1` it was -0.41%.

As to `O=c1cc(-c2ccccc2)[nH]c2cc(F)ccc12`, the activation is -0.32%. For `Cc1c(C(=O)Nc2ccccn2)oc2ccc(Br)cc12` the value was 11.2% (active); for `COc1ccc(NC(=O)COC(=O)c2ccncc2)c(OC)c1`, -1.12%. Regarding `CCOC(=O)c1c(S(=O)(=O)Nc2cccc(Cl)c2)c(C)n(C)c1C`, the activation is -4.39%.

As to `CCN(CC)C(=O)CSc1nc2ccccc2o1`, the activation was 4.9%.

Turning to `COc1ccc2cc(CCl)c(Cl)nc2c1`, the activation was 5.31%. In the case of `COc1cccc2cc(/C(C)=N/NC(=O)c3ccco3)oc12` it was 4.73%; in that of `CN1CCN(c2ccc(NC(=O)c3ccc4c(c3)OCCO4)cc2Cl)CC1`, 28.8% (active); in that of `O=C(CCCCCN1C(=O)C2C3C=CC(C3)C2C1=O)Nc1ccccc1` (centres undefined), 8.92%.

As to `Cc1cnc(NC(=O)c2ccc(Cl)nc2)s1`, the activation was 12.4% (active). In the case of `CC(=O)c1c(Nc2ccccc2)sc(C(=O)c2ccccc2)c1C` it was 4.88%; in that of `COc1ccc2cc(C(=O)C3CCCN(C(=O)c4sc(C)nc4C)C3)ccc2c1` (centres undefined), -1.02%.
